Test [1] is described as follows: Nuclear factor erythroid 2-related factor 2/antioxidant responsive element (Nrf2/ARE) small molecule agonists: qHTS cell viability counter screen in human keratinocytes (AID 1919968; active = well fitted cell-killing curve with a large enough effect in the repeat runs; note: nearly all actives have a fitted effect of over 55% in size). The method in brief:
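KeratinoSens cells (HaCaT keratinocytes stably carrying an ARE-luciferase reporter) were seeded at 1,500 cells/well and rested 5 h at 37 C/5% CO2. They were then exposed to compounds in DMSO for 23 h. Viability was read by CellTiter-Fluor fluorescence after 1 h.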
Background: In qHTS, concentration-response curves come from the screen itself.

Test [2] can be described thus: Nuclear factor erythroid 2-related factor 2/antioxidant responsive element (Nrf2/ARE) small molecule agonists: luciferase reporter gene qHTS assay in human keratinocytes (AID 1919969). Note: nearly all actives have a fitted effect of over 35% in size. Note: potency is the fitted concentration of half-maximal effect. In general terms: In a reporter assay the amount or activity of a reporter protein is the signal.
Test [3] addresses Gonadotropin-releasing hormone receptor (Homo sapiens) (UniProt P30968). Nature of the test: Human gonadotropin-releasing hormone receptor (GnRHR) small molecule agonists, calcium flux assay in GnRHR-HEK293 cells (AID 1920063). Note: nearly all actives have a fitted effect of over 35% in size. The method, boiled down:
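HEK293 cells stably expressing human GnRHR were plated 18 h at 37 °C, loaded with calcium dye 1 h at 37 °C, then given compound in agonist mode; fluorescence (Ex/Em 480/540) read kinetically for 3 min at 1 s intervals.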
In general terms: Calcium assays in cells follow changes in intracellular calcium, usually with a dye or a luminescent sensor.

Test [4] is described as follows: p53 small molecule agonists, cell-based qHTS assay with human liver microsomes (AID 1963577).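 Note: p53 response element beta-lactamase reporter cells with liver microsomes plus NADPH.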 The method in brief:
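p53RE-bla cells; 5 h settle, 37 C/5% CO2; cpd + HLM 0.5 mg/mL + NADPH 0.5 mg/mL (final); 16 h 37 C; LiveBLAzer 2 h RT dark; fluorescence readout.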

Test [5] is described as follows: p53 small molecule agonists, cell-based qHTS assay with rat liver microsomes (AID 1963578). The method, boiled down:
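Rat liver microsome activation: microsomes 0.5 mg/mL, NADPH 0.5 mg/mL final; p53RE-bla cells, 16 h 37 C; LiveBLAzer readout, 2 h RT dark.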

Test [6] is described as follows: p53 small molecule agonists, cell-based qHTS assay with rat liver microsomes: qHTS cell viability counter screen (AID 1963580). Note: nearly all actives have a fitted effect of over 45% in size. Note: potency is the fitted concentration of half-maximal effect. The method in brief:
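p53RE-bla HCT-116 cells were exposed 16 h at 37 C to compounds with rat liver microsomes (0.5 mg/mL) and NADPH (0.5 mg/mL). Viability was measured in the same wells as ATP content by CellTiter-Glo luminescence.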

Test [7] in a line: p53 small molecule agonists, cell-based qHTS assay (AID 1963582; active = well fitted activation curve with a large enough effect in the signal ratio in the repeat runs, not every such curve was filed as active; the % refers to the signal ratio). The method, boiled down:
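p53RE-bla beta-lactamase reporter cells rested 5 h at 37 C/5% CO2, then received compounds in DMSO by pin transfer and were incubated 16 h at 37 C. LiveBLAzer B/G FRET substrate was loaded for 2 h at room temperature before fluorescence reading.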

The target in test [8] is 5-hydroxytryptamine receptor 2A (Homo sapiens) (UniProt P28223). Nature of the test: 5-hydroxytryptamine receptor 2A (HTR2A) small molecule antagonists, cell-based qHTS assay (AID 1963586). Note: nearly all actives have a fitted effect of over 45% in size. The method in brief: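 Antagonist-mode intracellular calcium assay: DOI (4 nM) added after 5 min compound pre-incubation at room temperature to dye-loaded HTR2A-CHO cells. Fluorescence followed for 3 min, sampled every second.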
Chain of 5-hydroxytryptamine receptor 2A (Homo sapiens) (P28223 whole entry, looked up): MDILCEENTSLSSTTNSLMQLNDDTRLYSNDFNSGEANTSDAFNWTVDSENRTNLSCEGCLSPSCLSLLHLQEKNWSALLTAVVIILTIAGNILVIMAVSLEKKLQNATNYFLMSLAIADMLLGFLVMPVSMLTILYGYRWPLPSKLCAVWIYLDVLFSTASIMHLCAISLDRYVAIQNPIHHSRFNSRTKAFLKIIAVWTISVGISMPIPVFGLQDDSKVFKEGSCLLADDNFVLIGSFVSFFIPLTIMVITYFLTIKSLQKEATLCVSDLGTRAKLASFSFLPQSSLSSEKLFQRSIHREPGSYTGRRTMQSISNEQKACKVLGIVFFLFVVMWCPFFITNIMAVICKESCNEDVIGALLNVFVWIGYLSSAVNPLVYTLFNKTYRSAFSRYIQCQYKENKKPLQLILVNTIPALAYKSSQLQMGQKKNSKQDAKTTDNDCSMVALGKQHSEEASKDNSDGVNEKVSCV

For test [9] the target is unchanged. Nature of the test: 5-hydroxytryptamine receptor 2A (HTR2A) small molecule agonists, cell-based qHTS assay (AID 1963587). Note: nearly all actives have a fitted effect of over 30% in size. The method in brief: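 CHO cells stably expressing human HTR2A, plated 18 h, loaded with calcium dye 1 h at 37 C. Agonist mode: compounds added and intracellular calcium fluorescence recorded kinetically for 2 min at 1 sec intervals.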
In test [10] the target is Muscarinic acetylcholine receptor M1 (Homo sapiens) (UniProt P11229). Nature of the test: Cholinergic receptor muscarinic 1 (CHRM1) small molecule antagonists, cell-based qHTS assay (AID 1963588). Note: nearly all actives have a fitted effect of over 40% in size. The method, boiled down:
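CHRM1-CHO calcium-flux assay, antagonist mode. Cells were seeded 18 h, dye-loaded 1 h at 37 C and given compound for 5 min at RT, then acetylcholine was added at 50nM. FDSS fluorescence was read 3 min; 15 concentrations, three runs.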

For test [11] the target is unchanged. Put plainly: Cholinergic receptor muscarinic 1 (CHRM1) small molecule agonists, cell-based qHTS assay (AID 1963589). Note: nearly all actives have a fitted effect of over 35% in size. The method in brief:
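CHO cells stably expressing human CHRM1, seeded 18 h at 37 C/5% CO2, dye-loaded 1 h at 37 C, then given compound in agonist mode; intracellular calcium fluorescence read kinetically at 1 s intervals. Fifteen concentrations, three independent runs.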

Test [12] in a line: cAMP Responsive Elements (CRE) small molecule agonists, cell-based qHTS assay (AID 1963590). The method, boiled down:
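CRE-bla HEK 293T cells in DMEM with 10% dialyzed FBS, NEAA, pyruvate and 25 mM HEPES were plated 18 h at 37 C/5% CO2, then exposed to compounds in DMSO for 3 h before LiveBLAzer B/G FRET substrate addition.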

A short description of test [13]: cAMP Responsive Elements (CRE) small molecule antagonists, cell-based qHTS assay (AID 1963591; active = well fitted inhibition curve with a large enough effect in the signal ratio in the repeat runs, not every such curve was filed as active; the % refers to the signal ratio). The method in brief: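 CRE-bla HEK293T cells were plated 18 h at 37 °C/5% CO2, pinned with compound in DMSO, then stimulated with NKH477 at 0.25 uM final for 3 h. LiveBLAzer B/G FRET substrate was added and plates incubated 2 h at room temperature.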
The target of test [14] is Beta-2 adrenergic receptor (Homo sapiens) (UniProt P07550). Put plainly: Adrenergic beta2 receptor (ADRB2) small molecule antagonists, cell-based qHTS assay (AID 1963592). Note: series mostly up to about 92 µM; nearly all actives have a fitted effect of over 50% in size. The method in brief: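 Cells (CHO, stable ADRB2 overexpression) incubated 18-20hr at 37C; compounds added from DMSO; agonist mix (1nM isoproterenol, 100uM IBMX, 25uM Ro-20-1724) added; 0.5hr RT; d2-cAMP and anti-cAMP-cryptate added; 1hr RT; 665/615 nm read.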
Chain of Beta-2 adrenergic receptor (Homo sapiens) (P07550 whole entry, looked up): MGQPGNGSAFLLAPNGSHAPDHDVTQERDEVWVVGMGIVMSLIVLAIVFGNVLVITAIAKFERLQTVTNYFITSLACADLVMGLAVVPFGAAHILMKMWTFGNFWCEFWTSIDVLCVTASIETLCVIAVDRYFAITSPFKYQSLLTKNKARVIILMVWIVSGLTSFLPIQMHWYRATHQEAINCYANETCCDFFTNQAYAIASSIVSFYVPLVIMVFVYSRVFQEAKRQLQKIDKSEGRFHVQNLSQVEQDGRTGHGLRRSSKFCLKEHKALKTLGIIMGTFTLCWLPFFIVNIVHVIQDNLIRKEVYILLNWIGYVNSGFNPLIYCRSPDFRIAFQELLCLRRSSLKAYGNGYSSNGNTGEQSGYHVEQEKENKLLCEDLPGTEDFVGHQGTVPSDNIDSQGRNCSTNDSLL

The target is the same in test [15]. Put plainly: Adrenergic beta2 receptor (ADRB2) small molecule agonists, cell-based qHTS assay (AID 1963593).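 Note: CHO cells stably overexpressing human ADRB2.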 The method in brief: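 CHO cells stably over-expressing ADRB2 were plated overnight at 37C, then dosed with compounds plus a stimulation mix containing 100uM IBMX and 25uM Ro-20-1724 for 0.5hr at room temperature. cAMP was measured by HTRF competition, 1hr.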

Test [16] has as its target D(2) dopamine receptor (Homo sapiens) (UniProt P14416). Put plainly: Dopamine D2 receptor (DRD2) small molecule agonists, cell-based qHTS assay (AID 1963594). Note: nearly all actives have a fitted effect of over 35% in size. The method, boiled down: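 HEK293 cells stably expressing human DRD2, pre-treated with PDE inhibitor Ro20-1724 (0.1 mM final) and compound 10 min at room temperature, then stimulated with NKH477 (200nM […]) for 30 min. cAMP read by HTRF (665/620 nm).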

Test [17] shares this target. Put plainly: Dopamine D2 receptor (DRD2) small molecule antagonists, cell-based qHTS assay (AID 1963595; active = well fitted inhibition curve with a large enough effect in the signal ratio in the repeat runs, with a control signal flat; the % refers to the signal ratio). The method in brief:
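Antagonist mode in DRD2-HEK293 cells: after compound addition with 0.1 mM Ro20-1724, cells received quinpirole (12 nM) and NKH477 (200 nM) for 30 min at room temperature; HTRF cAMP read after 1 h detection.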

The nature of test [18]: p53 small molecule agonists, cell-based qHTS assay with human liver microsomes: qHTS cell viability counter screen (AID 1963579). Note: nearly all actives have a fitted effect of over 45% in size. The method in brief: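 Luminescent CellTiter-Glo read-out, 30 min at room temperature, gauged cytotoxicity in p53RE-bla cells exposed 16 h at 37 C to DMSO-dissolved compounds with metabolic activation by human liver microsomes and NADPH, each 0.5 mg/mL final.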

Test [19] can be described thus: p53 small molecule agonists, cell-based qHTS assay: qHTS cell viability counter screen (AID 1963581). Note: nearly all actives have a fitted effect of over 45% in size. The method, boiled down: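 p53RE-bla HCT-116 cells were exposed to compounds for 16 h at 37 C; after the beta-lactamase FRET read in the same wells, CellTiter-Glo was added and luminescence (intracellular ATP) read after 30 min at room temperature.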
A short description of test [20]: G protein-coupled receptor (GPCR) small molecule agonists, calcium flux assay: HEK293 wild type cell line counter screen (AID 1920065). The method, boiled down:
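Cells were plated and cultured 18 h at 37 C/5% CO2, then loaded with calcium dye for 1 h at 37 C. Compounds in DMSO were pin-transferred in agonist mode, and fluorescence (Ex/Em 480/540) was read kinetically for 3 min at 1 s intervals.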

Values joined by “and” are separate entries in the source; they are usually repeats but may differ in a detail not shown here. Equal entries are not always repeated. Inconclusive results are not listed. Active and inactive are the calls of the source. Unless noted, calls come from the whole dose curve.

The record followed here is PubChem BioAssay (Tox21).

Chain of Muscarinic acetylcholine receptor M1 (Homo sapiens) (P11229 whole entry, looked up): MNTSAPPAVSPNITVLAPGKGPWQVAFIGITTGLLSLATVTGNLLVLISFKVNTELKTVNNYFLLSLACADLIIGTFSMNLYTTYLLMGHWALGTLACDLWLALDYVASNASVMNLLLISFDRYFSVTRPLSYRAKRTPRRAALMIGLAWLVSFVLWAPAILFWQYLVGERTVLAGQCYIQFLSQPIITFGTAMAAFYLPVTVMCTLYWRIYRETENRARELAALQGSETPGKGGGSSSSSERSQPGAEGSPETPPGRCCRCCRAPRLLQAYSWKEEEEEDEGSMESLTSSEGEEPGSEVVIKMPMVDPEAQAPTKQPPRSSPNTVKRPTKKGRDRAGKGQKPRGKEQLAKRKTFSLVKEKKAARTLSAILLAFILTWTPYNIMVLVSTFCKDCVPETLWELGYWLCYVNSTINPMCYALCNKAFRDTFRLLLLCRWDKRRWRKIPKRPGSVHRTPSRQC
Chain of Gonadotropin-releasing hormone receptor (Homo sapiens) (P30968 whole entry, looked up): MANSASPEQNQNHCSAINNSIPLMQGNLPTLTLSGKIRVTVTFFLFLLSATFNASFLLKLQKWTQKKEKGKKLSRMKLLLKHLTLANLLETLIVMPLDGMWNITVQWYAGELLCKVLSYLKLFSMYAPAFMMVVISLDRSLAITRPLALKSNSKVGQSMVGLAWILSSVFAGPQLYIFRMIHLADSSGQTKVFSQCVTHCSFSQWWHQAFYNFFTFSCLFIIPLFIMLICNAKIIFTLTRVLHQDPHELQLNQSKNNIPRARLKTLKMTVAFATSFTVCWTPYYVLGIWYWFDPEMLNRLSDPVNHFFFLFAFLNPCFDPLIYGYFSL
Chain of D(2) dopamine receptor (Homo sapiens) (P14416 whole entry, looked up): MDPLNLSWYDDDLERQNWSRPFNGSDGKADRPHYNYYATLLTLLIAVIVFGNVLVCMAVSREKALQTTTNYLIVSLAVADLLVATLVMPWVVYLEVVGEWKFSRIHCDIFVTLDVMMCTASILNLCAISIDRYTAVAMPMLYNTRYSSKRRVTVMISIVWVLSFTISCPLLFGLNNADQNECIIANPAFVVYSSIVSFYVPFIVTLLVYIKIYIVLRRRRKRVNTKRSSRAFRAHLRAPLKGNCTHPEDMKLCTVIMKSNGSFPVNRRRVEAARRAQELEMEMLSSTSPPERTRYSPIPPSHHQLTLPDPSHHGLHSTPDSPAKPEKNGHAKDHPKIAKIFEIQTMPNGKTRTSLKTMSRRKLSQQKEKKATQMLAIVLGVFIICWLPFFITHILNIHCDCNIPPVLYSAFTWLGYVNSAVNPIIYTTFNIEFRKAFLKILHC

With `O=S(=O)(O)c1ccc2nc(-c3ccccc3)[nH]c2c1`, the Potency result in [1], in [2], in test [3], in test [4], in [5] and in test [7] was “inactive” throughout. The Potency entry in test [8], in test [9], in [10], in test [11], in test [12] and in test [13] was “inactive” each time. Moreover, the Potency result in test [14], in [15], in test [16] and in test [17] was “inactive” each time. For the same molecule, the Potency in test [6] is 15.5 µM (active).

For the molecule `CC(=O)CCC=C(C)C`, the Potency result in [1], in test [2], in test [3], in [4], in test [5] and in [18] was “inactive” throughout. Also, the Potency result in test [6], in test [19], in test [7], in [8], in [9] and in test [10] was “inactive” throughout. Moreover, the Potency entry in test [11], in test [12], in [13], in test [14], in [15] and in [16] was “inactive” each time.

Turning to `NC(=O)c1ccccc1O`, the Potency entry in test [1], in [2], in [3], in test [4], in test [18] and in [6] was “inactive” each time. The Potency entry in [19], in [7], in test [12], in [13], in [14] and in test [15] was “inactive” throughout. The Potency entry in test [16] and in test [17] was “inactive” each time.

For the molecule `Nc1ncn([C@@H]2O[C@H](CO)[C@@H](O)[C@H]2O)c(=O)n1`, the Potency entry in [1], in [3], in test [20], in test [4], in test [5] and in test [18] was “inactive” throughout. The Potency entry in [6], in test [19], in test [12], in test [14], in test [16] and in test [17] was “inactive” each time. For the same molecule, the Potency in [2] is 30.6 µM (active) and 7.5 µM (active).

On to `C/C=C(C)/C=C/C=C(C)C`, for which the Potency entry in test [1], in test [3], in [20], in [4], in test [5] and in test [18] was “inactive” each time. The Potency entry in test [6], in [19], in [7], in test [8], in [9] and in test [10] was “inactive” each time. For the same molecule, the Potency entry in test [11], in [12], in test [13], in test [14], in test [15] and in test [16] was “inactive” in each case. In addition, the Potency entry in test [17] was “inactive”. Moreover, the Potency in test [2] was 60.4 µM (active) and 54.5 µM (active).

For the molecule `O=C(O)CN(CC(=O)O)CC(=O)O`, the Potency entry in test [1], in [2], in test [3], in test [20], in test [4] and in test [5] was “inactive” in each case. The Potency entry in test [19], in [7], in [8], in [9], in test [10] and in test [11] was “inactive” in each case. Besides, the Potency result in test [12], in test [13], in test [14], in test [16] and in test [17] was “inactive” throughout.

On to `C=CCc1ccc(O)c(OC)c1`, for which the Potency entry in [1], in test [2], in test [3], in test [20], in test [4] and in test [5] was “inactive” in each case. Besides, the Potency result in test [18], in test [6], in [19], in [7], in test [12] and in test [13] was “inactive” each time. Besides, the Potency entry in [14], in [15] and in test [17] was “inactive” in each case.

In the case of `CC(=O)OCC(=O)[C@@]12N=C(C)O[C@@H]1C[C@H]1[C@@H]3CCC4=CC(=O)C=C[C@]4(C)[C@H]3[C@@H](O)C[C@@]12C`, the Potency result in test [1], in test [2], in [3], in test [20], in test [4] and in test [5] was “inactive” each time. Also, the Potency entry in test [18], in test [6], in test [7], in test [8], in test [9] and in test [10] was “inactive” throughout. Moreover, the Potency entry in test [11], in [12], in test [13], in test [14], in test [16] and in [17] was “inactive” each time.
